Screens (PubChem BioAssay)
Shown are actives, neighbours in structure and some others; about 21% of the full set was active somewhere.
Shiga toxin inh: Shiga toxin inhibition; actives 9.2% (n = 290,000); Vero cells, Shiga toxin protein synthesis inhibition reporter; AID 2315; inhibition, % at 38.7 µM; in the data active means inhibition mostly above about 28%, no sharp cut-off; inactive means mostly below about 43%; further: 0% is about no effect
NS1 function inh: inhibitors of influenza NS1 protein function; Potency, µM (highest dose often 46.1 µM), without a hit: at the top dose activity, positive = more growth; actives 0.4% (n = 270,000); calls by dose curve; further: potency means the concentration at half of the fitted maximal effect; actives are rising curves; nearly all actives have a fitted effect of over 50% in size
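Compounds were scored for reversing the slow growth caused by influenza A NS1 in S. cerevisiae, measured by optical density at 600 nm. Assay medium contained 2% galactose at pH 6.0; NS1-free yeast of the same strain were the positive control.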
Pf growth 48h: inhibits P. falciparum growth in the first generation, 48 h. actives 5.9% (n = 310,000). P. falciparum luciferase growth in erythrocytes, 48 h. AID 504832. Potency, µM (doses to about 28.7 µM), for inactives: top-dose activity change, negative = inhibition, usual class: inhibitors; further: potency means the concentration at half of the fitted maximal effect; on the % scale 0 is the no-effect control and ±100 the full control effect
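Cell-based growth assay: transgenic P. falciparum expressing firefly luciferase, cultured in red cells within RPMI 1640 containing 0.5% w/v Albumax, 24 mM bicarbonate and gentamycin. A drop in luciferase activity indicates inhibition.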
Cycloheximide cs: counter-screen for Shiga toxin inhibitors: cycloheximide protein synthesis inhibition; actives 12% (n = 300,000); max response, %; cell reporter, cycloheximide protein synthesis inhibition counterscreen; in the data active means max response mostly above about 13%, no sharp cut-off; inactive means mostly below about 14%; further: read at 38.3 µM for the half of the compounds with a filed dose; 0% is about no effect
Pf growth 96h: inhibits malaria parasite growth, 96 h; actives 6.9% (n = 320,000); P. falciparum luciferase reporter growth, 96 h; Potency, µM (highest dose often 28.7 µM), inactives show at the highest dose activity change, negative = inhibition, hits mostly inhibitors; further: potency means the concentration at half of the fitted maximal effect; on the % scale 0 is the no-effect control and ±100 the full control effect
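P. falciparum expressing integrated firefly luciferase grown in erythrocytes (2% hematocrit, 0.05% parasitemia final) with compounds for 96 hours at 37 C, 5% CO2. Growth inhibition read as loss of luminescence after adding luciferase detection reagent.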
Giardia FBPA inh: Giardia lamblia aldolase inhibition. purified Giardia FBPA. Potency, µM (top dose mostly 59.6 µM), for the others: top-dose activity, negative = inhibition, actives largely listed as inhibitors. actives 0.71% (n = 290,000); further: potency means the concentration at half of the fitted maximal effect; on the % scale 0 is the no-effect control and ±100 the full control effect; nearly all actives have a fitted effect of over 55% in size
Target sequence (A8B2U2 whole entry, looked up): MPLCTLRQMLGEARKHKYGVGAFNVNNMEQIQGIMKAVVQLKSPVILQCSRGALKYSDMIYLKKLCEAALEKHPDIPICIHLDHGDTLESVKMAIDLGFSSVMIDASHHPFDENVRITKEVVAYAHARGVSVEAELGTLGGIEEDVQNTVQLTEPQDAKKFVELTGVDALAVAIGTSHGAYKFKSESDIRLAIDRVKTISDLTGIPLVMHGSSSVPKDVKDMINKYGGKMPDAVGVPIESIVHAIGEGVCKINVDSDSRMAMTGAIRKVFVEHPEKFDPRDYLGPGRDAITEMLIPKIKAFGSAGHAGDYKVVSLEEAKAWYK
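Giardia FBPA (40 nM reagent) was preincubated 10 min at RT with compound (up to 57.5 uM final), then substrate plus GAPDH/TPI/NAD/arsenate coupling system with diaphorase/resazurin was added; resorufin fluorescence (525/598 nm) was read after 20 min.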
Starred values were filed as active, the others as inactive; i = inactive; ? = inconclusive; . = not tested or not shown; + = active, no number; ! = a repeat was not active; [ ] = remark or other dose. Unless noted, the call rests on the fitted dose curve; in most records, active means well fitted curve in the direction sought with a large enough effect; inconclusive means small, poorly fitted or top-dose-only effect, or another doubt; inactive means no such curve, though single readings can be large; an effect the other way counts as inactive or inconclusive.

SMILES	Shiga toxin inh	NS1 function inh	Pf growth 48h	Cycloheximide cs	Pf growth 96h	Giardia FBPA inh
COc1ccc(NC(=O)CCC(=O)N2CCOCC2)c([N+](=O)[O-])c1	-17.9	4.1%	-0.7%	8.0	-0.8%	.
C/C=C/C1=Cc2ccccc2C(C(C(=O)OC)C(=O)OC)N1C(=O)OC (stereo unspecified)	.	.	.	.	.	-1.3%
O=c1c2ccccc2nc2ccc(N3CCOCC3)nn12	51.8*	4.5%	102.4%	28.5*	?	1.2%
O=C(NC1CCSc2ccccc21)c1c(F)cccc1Cl (stereo unspecified)	-4.3	-4.0%	-6.5%	-2.1	?	.
CCOC(=O)C(=NC(C)(C)C)NNc1cc(Cl)ccc1Cl	-5.0	-43.2%	?	-1.2	9.28µM*	-2.6%
CC(C)Cn1nnnc1S(=O)(=O)Cc1ccccc1	.	.	.	.	.	3.4%
Cc1ccccc1NC(=O)COC(=O)c1cc(=O)c2ccccc2o1	2.7	.	-26.5%	-2.3	-1.7%	5.8%
O=C(Nc1ccc(CN2CCOCC2)cc1)c1cc2ccccc2o1	64.2*	-4.7%	21.3%	34.3*	.	-9.5%
CC(C)NC[C@H](O)c1ccc(O)c(O)c1	.	0.0%	-10.5%	.	8.3%	9.98µM*!
O=C(N/N=C/c1ccccc1O)c1cccc2ccccc12	21.2	21.0%	11.7µM*	13.2*	213.9%	-7.8%
COc1cc(/C=C/C(=O)Nc2ccc3[nH]c(=O)[nH]c3c2)cc(OC)c1OC	-2.5	9.6%	10.4µM*	1.6	-10.4%	-6.0%
CC(C)C(NC(=O)c1cccc(S(=O)(=O)N2CCOCC2)c1)C(=O)NCc1ccc(Cl)cc1 (stereo unspecified)	.	.	?	.	-19.9%	.
Cc1nn2c(NCC(C)C)c3c(nc2c1-c1ccccc1)CCC3	2.4	-46.6%	?	-3.2	?	6.8%
CC1CN(c2nc3ccccn3c(=O)c2/C=C(\C#N)C(N)=O)CC(C)O1 (stereo unspecified)	-1.5	0.7%	25.5%	1.8	58.5%	0.6%
CCCCCc1cc(O)c2c(c1)OC(C)(C)C1CC=C(C)CC21 (stereo unspecified)	.	.	2.39µM*	.	3.01µM*	.
CC(=O)Nc1ccc(C(=O)Nc2ccc(S(=O)(=O)Nc3nccc(C)n3)cc2)cc1	-1.3	22.4%	17.1%	-3.4	0.0%	?
Cc1ccc(O)c(Nc2ncnc3ccc([N+](=O)[O-])cc23)c1	-9.1	-7.4%	?	-0.9	-17.7%	-0.4%
CCc1cccc(C)c1NC(=O)C1CCN(c2nn3c(=O)cc(C)nc3s2)CC1	-3.6	6.4%	-10.5%	-7.2	9.28µM*	.
COc1ccc(CSc2nc3ccccc3c(=O)n2CCCN2CCOCC2)cc1F	30.8	.	?	9.5	8.28µM*	-0.4%
Cc1cc(C(=O)N/N=C/C=C/c2ccccc2)c(C)o1	-8.8	-1.4%	-2.4%	12.9	19.9%	1.5%
O=C(Nc1ccc2c(c1)C(=O)OC2)c1ccc(Cl)cc1Cl	10.1	-9.5%	36.2%	16.0	55.3%	8.0%
Cc1ccc(OC(=O)c2cccc(S(=O)(=O)N(C)C)c2)c(-n2nc3ccccc3n2)c1	72.6*	17.0%	.	63.8*	220.0%	0.2%
CCN(CC(=O)Nc1ccccc1C(F)(F)F)C(=O)CCc1c(C)[nH]c(=O)c(C#N)c1C	3.8	0.1%	-4.2%	-2.3	6.3%	-0.1%
CN(C)C(=O)c1cc(C(=O)c2ccccc2)c[nH]1	24.5	-0.3%	4.5%[0.00184 µM]	18.4*	41.4%	5.3%
COC(=O)[C@@H]1C[C@H](OC(C)=O)C(=O)[C@H]2[C@@]1(C)CC[C@H]1C(=O)O[C@H](c3ccoc3)C[C@]21C	2.7	.	.	2.9	.	10.3%
SMILES	Shiga toxin inh	NS1 function inh	Pf growth 48h	Cycloheximide cs	Pf growth 96h	Giardia FBPA inh
O=C(O)c1ccccc1-n1c2ccccc2c2ccccc21	0.8	5.5%	119.2%	1.9	63.0%	29.7%
O=C1c2ccccc2C(=O)N1CC(O)COc1ccccc1Cl (stereo unspecified)	91.1*	-24.7%	39.1%	44.7*	0.0%	-8.3%
CCOC(=O)/C(=N\Nc1ncnc2ccccc12)c1ccc(OC)cc1	44.8	-16.3%	167.7%	26.5*	189.5%	-8.9%
COc1cc(/C=C\C(=O)Nc2cc(=O)n(C)c(=O)n2C)cc(OC)c1OC	19.3	.	5.22µM*	7.6	?	3.4%
CCN(C(=O)CN1C(=O)NC(c2ccccc2)(c2ccc(C)c(C)c2)C1=O)C1CCCCC1 (stereo unspecified)	.	.	6.57µM*	.	3.29µM*	.
Cc1ccc(C)c(OCC(O)CN2CCc3ccccc3C2)c1C (stereo unspecified)	3.3	2.4%	9.28µM*	-6.1	11.7µM*	1.5%
CCC(C)(C)C1CCC2(CC1)NC(=S)N(c1ccccc1)N2 (stereo unspecified)	97.5*	-3.0%	-12.1%	34.8*	-15.6%	1.2%
CC(C)(C)C1CCC2(CC1)NC(=S)N(c1ccccc1)N2 (stereo unspecified)	42.4*	-6.8%	?	23.8*	?	-0.1%
COc1ccc(/C=C/c2noc(-c3ccccc3O)n2)cc1	82.6*	14.9%	-24.2%	56.2*	?	-1.3%
Cc1ccc(N(C(=O)c2csnn2)C(C(=O)NC2CCCCC2)c2ccncc2)cc1 (stereo unspecified)	-2.5	-5.1%	-15.2%	-3.7	-24.3%	.
Cc1ccccc1N=Nc1ccc(O)c2ncccc12	1.6	-15.8%	0.37µM*	-3.5	?	-8.9%
CC(C)[C@H](NC(=O)c1cccc(S(=O)(=O)N2CCOCC2)c1)C(=O)Nc1nc2ccccc2s1	+	22.6%	14.7µM*	25.7*	10.4µM*	-2.3%
CCc1cccc(CC)c1NC(=O)Cn1c(-c2ccccc2Cl)nc2ccccc21	37.2*	7.6%	38.8%	22.3*	5.0%	-5.0%
COCc1[nH]c(=S)[nH]c(=O)c1C	8.7	-0.1%	5.9%	-0.9	2.6%	?
Cc1ncc(CO)c2c1Oc1nc(-c3ccccc3)nc(SCC(=O)N(C)c3ccccc3)c1C2	5.2	?	?	-6.9	13.1µM*	.
O=C1c2ccccc2C(=O)N1CCOc1ccccc1Cl	-17.8	-15.9%	1.3%	-3.1	-45.9%	.
O=C(CCC(=O)Nc1nnc(C2CCCCC2)s1)Nc1ccccc1	4.8	-3.0%	21.9%	1.0	9.3%	10.8%
CCC(=O)Nc1nc2ccccc2n1Cc1ccc(Cl)cc1	45.4	-50.4%	?	-1.9	106.1%	2.3%
CC(=O)N1CCN(CC(=O)NC(=O)Nc2ccc3c(c2)OCCO3)CC1	.	.	24.7%	.	29.1%	.
Cc1ccccc1C(=O)N1CCC(C(=O)NC(C)c2ccc(-n3ccnc3)cc2)CC1 (stereo unspecified)	-1.6	10.3%	-27.0%	-0.7	?	.
Cc1ccccc1SCC(=O)Nc1cc(C(F)(F)F)ccc1N1CCOCC1	.	.	2.08µM*	.	4.65µM*	.
O=C(NCCCn1ccnc1)C(=O)NCc1ccccc1	2.5	10.8%	-13.3%	-1.7	-18.4%	-4.7%
